The text below walks through data of paper PMC12136788.

To fix the notation:
T1: UNK ZnF1-6 (called full-length) (human, UniProt Q9C0B0 30-357)
T1 sequence: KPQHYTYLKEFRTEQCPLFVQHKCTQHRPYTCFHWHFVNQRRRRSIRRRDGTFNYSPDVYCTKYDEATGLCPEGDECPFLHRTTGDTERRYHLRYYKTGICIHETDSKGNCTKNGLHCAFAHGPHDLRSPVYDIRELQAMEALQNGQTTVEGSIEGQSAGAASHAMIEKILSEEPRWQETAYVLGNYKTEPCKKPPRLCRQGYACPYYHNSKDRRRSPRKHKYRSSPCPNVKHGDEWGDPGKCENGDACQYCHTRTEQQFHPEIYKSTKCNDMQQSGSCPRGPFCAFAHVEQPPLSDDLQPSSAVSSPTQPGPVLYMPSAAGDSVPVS

B1: chr2:27433287:27433389:+|CDS|ENSG00000115216|unk|FALSE|unique (ssRNA)
RNA: GGGAGUUCUACAGUCCGACGAUCUUCCAGCAUGUCGGAGGGGGAGUCCCAGACAGUACUUAGCAGUGGCUCAGACCCAAAGGUAGAAUCCUCAUCUUCAGCUCCUGGCCUGACAUCAGUGUCACCUCCUGUGACCUCCACAACCAACAGAGGAUUGAGCAUCA
B2: chr8:6811200:6812339:-|CDS|ENSG00000275591|control|control|control (ssRNA)
RNA: GGGAGUUCUACAGUCCGACGAUCAUGUAGAGGCUUCUGCCCCAGUGCAGGCUUCCCUGGAAGAACCCUCAGUAUCUCAGAGCUAGAGGAGCCGCUGGAGCCCAAAAGGGAGCUAAGUCACCAUGCAGCUGUUGGUGUGUGGGUCAACAGAGGAUUGAGCAUCA
B3: chr19:58083837:58084684:-|three_prime_utr|ENSG00000121413|control|control|control (ssRNA)
RNA: GGGAGUUCUACAGUCCGACGAUCGCUCGCAUCCGAGGGGAGCCGCCGGAUGUGGAAGAAGACUCGGCUUUCCUGCAGCCAUUUAGUGCCGCCCCAUGCUAGGUUAUUUGACAUUGUGCAGUGUAGAGUUGCCUUAAAGUGCGUCAACAGAGGAUUGAGCAUCA
B4: chr1:211748167:211748268:-|3pUTR|ENSG00000123684|msi1|FALSE|unique (ssRNA)
RNA: GGGAGUUCUACAGUCCGACGAUCGUACUGCAUCAGUGAGAUGAGUAGGGUUUUUGUUUGGGAUUGUAAGACUAUUAAGAUCCUAGUAAGUCAGUGGUAGUUUACUGUGAUGUGAGCAUUGUAGAUUCCCCCGUUGUCACUAAUCAACAGAGGAUUGAGCAUCA
B5: chr17:63354981:63355093:+|CDS|ENSG00000170921|unk|total|mutant (ssRNA)
RNA: GGGAGUUCUACAGUCCGACGAUCCAGUCAAGGGUCCUAUCUAUAUCUGAAACUUACAUUUGACCUCACCGAGAAAGGCUAUCCCGUGUUAAAGAGCUCCCGCUACAAAGCCGUUCCUGUUUCGCUCUCAGAGGUUUAUUUACUCAACAGAGGAUUGAGCAUCA
B6: chr11:72288215:72288316:-|3pUTR|ENSG00000162129|unk|FALSE|unique (ssRNA)
RNA: GGGAGUUCUACAGUCCGACGAUCACCCAGCUAAUUUUUUUUGUAUUUUUAGUAAAGACGGGGUUUCACCAUGUUUGCCAGGCUAGUCUCAAACUCCUGGUCUCAAGUGAUCCACCCACCUUGGCCUCCCAGAGUGCUGAGAUUCAACAGAGGAUUGAGCAUCA

In all, about 5,800 sequences were measured (“enrichment r”: median about 0.68, highest 2% from about 11 on). For the sample, the highest values were picked, then their nearest neighbours and some sequences at random.

The experiment deals with T1, UNK ZnF1-6 (called full-length). In words: nsRBNS (natural sequence RNA bind-n-seq); RBNS binding buffer (assumed for nsRBNS): 25 mM Tris pH 7.5, 150 mM KCl, 3 mM MgCl2, 0.01% Triton X-100, 500 ug/ml BSA, 20 U/ml SUPERase-In, 4 C; UNK is unkempt and MSI1 is Musashi-1; names of the RNAs are library labels; protein concentration not given here; high values mean tight binding.
In turn, B1 came in with a binding signal of 0.848 enrichment R. Then B2, with 0.868 enrichment R. As for B3, the binding signal came out at 0.832 enrichment R.

For B4, the binding signal was found to be 0.481 enrichment R. Molecule B5 showed a binding signal of 0.664 enrichment R. B6 gave a binding signal of 3.92 enrichment R.
